Experimental data reported in PubChem BioAssay (NCI).
This is part of a sample that, as a whole, favours compounds with a hit. Of some 83,000 tested, about 20% had one in any assay.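 Interpretation: 100, growth as untreated; towards 0, rising growth inhibition; 0, no net growth; 0 to -100, cell death. Compounds scoring below 10 were considered active.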 Activity calls are given as the source filed them.

tested on: BT-549 breast; assay: NCI-60 one-dose screen, 48 h (100 = growth as untreated, 0 = no growth, -100 = all killed); settings: 10 µM

Row | SMILES | growth
1 | Nc1ccc(Sc2ccc3c4c2cccc4c(=O)n2c4ccccc4nc32)cc1 | 59.1% (inactive)
2 | O=C(c1ccccc1)C(Sc1ccccc1)c1ccccc1 (stereo unspecified) | 92.9% (inactive)
3 | O=NN(CCCl)C(=O)Nc1ccc(NC(=O)N(CCCl)N=O)cc1 | 85.2% (inactive)
4 | Nc1nc(SCC#CCCl)c2[nH]cnc2n1 | 44.8% (inactive)
5 | NC(=O)C12C(=O)NC(=O)C1(C(=O)O)C21CCCC1 (stereo unspecified) | 104% (inactive)
6 | C=C[C@]1(C)C=C2C(=O)[C@@]3(O)OC(=O)[C@@]4(CCCC(C)(C)[C@H]34)[C@@]2(O)CC1 | -93.7% (active)
7 | CCCn1c(=O)c2c(nc(-c3cccc(OCCCCl)c3)n2C)n(CCC)c1=O | 67.9% (inactive)
8 | CCCCCCCC/C=C/CCCCCCCCC1=NCCN1CCO | 83.1% (inactive)
9 | COc1ccc(CSc2nc3cc(OC)c(OC)cc3c(=O)n2-c2ccc(OC)cc2OC)cc1 | 93.9% (inactive)
10 | Cc1ccccc1C1=N[C@@H](Cc2ccccc2)C(=O)c2c(nc3ccccn23)N1 | 96.9% (inactive)
11 | COc1ccc(-c2ccccc2)cc1C(=O)c1ccc(-c2ccccc2)cc1 | 76.8% (inactive)
12 | C/C=C\COc1cc(C)c(Cl)cc1Cl | 126% (inactive)
13 | CC(C)C[C@H](NC(=O)CCn1ccc2ccccc2c1=O)B(O)O | 43.4% (inactive)
14 | COc1ccc(-c2[nH]ncc2/C=C/c2cc(C(F)(F)F)[nH]c(=O)n2)cc1 | 80.4% (inactive)
15 | c1ccc(COCC[P+](c2ccccc2)(c2ccccc2)c2ccccc2)cc1 | 5.25% (active)
16 | CC(=O)Oc1c(C)c(C)c2c(c1C)CCC(C)(CC(=O)OCCCCCCCCCCC[P+](c1ccccc1)(c1ccccc1)c1ccccc1)O2 (stereo unspecified) | -91.4% (active)
